In article PMC5700166:
Positions count from the first letter of the chain named.

How the values were obtained:
Assay in all cases: protein-binding microarray (PBM); PBM: ~300 nM protein, 6 mM HEPES pH 7.8, 80 mM KCl, 0.5 mM EDTA, 0.5 mM EGTA, 6% glycerol, 35 ng/ul poly-dIdC, 1% milk, 1 h, room temperature; Ap Aiptasia and Nv Nematostella (sea anemones) / Co Capsaspora / Aq Amphimedon (sponge) / Dm Drosophila / Hu human; RHD is the Rel homology domain; high values mean tight binding
Details in all cases: dsDNA, one strand shown
GST-Ap-NF-kB RHD = molecular target: T1, GST-Ap-NF-kB RHD (Exaiptasia pallida (Aiptasia), UniProt A0A913YAJ5 2-422)
T1 sequence: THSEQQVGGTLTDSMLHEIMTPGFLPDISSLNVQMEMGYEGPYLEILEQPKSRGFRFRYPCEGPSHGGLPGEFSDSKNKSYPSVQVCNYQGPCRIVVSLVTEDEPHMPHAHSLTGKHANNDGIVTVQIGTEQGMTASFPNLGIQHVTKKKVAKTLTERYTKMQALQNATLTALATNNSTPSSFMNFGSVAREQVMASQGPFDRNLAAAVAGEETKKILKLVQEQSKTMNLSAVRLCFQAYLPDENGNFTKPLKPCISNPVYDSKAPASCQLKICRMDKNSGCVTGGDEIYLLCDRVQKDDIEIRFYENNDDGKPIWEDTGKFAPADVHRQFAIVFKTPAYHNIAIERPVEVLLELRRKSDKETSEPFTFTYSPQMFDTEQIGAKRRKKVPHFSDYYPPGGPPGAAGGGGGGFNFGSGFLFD

[1] = molecular target: T2, GST-Nv-NF-kB (Cys allele) (Nematostella vectensis, UniProt E5G601 2-411)
T2 sequence: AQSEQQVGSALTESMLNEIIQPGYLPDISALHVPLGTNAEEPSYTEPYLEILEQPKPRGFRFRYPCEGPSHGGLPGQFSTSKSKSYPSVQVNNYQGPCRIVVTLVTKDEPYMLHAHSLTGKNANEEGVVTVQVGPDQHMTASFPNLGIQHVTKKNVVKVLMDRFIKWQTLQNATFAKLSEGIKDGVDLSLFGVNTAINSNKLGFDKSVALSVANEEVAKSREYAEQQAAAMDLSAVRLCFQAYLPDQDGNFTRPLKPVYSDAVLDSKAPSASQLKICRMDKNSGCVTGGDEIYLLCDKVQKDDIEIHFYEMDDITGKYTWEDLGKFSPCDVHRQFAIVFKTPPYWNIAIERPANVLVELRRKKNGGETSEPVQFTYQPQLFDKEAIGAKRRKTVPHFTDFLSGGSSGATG

[2] = molecular target: T3, GST-Nv-NF-kB (Ser allele) (Nematostella vectensis, UniProt A7UNT2 2-411)
T3 sequence: T2 sequence with Q21R, C66S, S207N, E215Q, V217A, E225K, A268E, D399E

GST-Co-NF-kB = molecular target: T4, GST-Co-NF-kB (Capsaspora owczarzaki, UniProt F1ARL5 200-546)
T4 sequence: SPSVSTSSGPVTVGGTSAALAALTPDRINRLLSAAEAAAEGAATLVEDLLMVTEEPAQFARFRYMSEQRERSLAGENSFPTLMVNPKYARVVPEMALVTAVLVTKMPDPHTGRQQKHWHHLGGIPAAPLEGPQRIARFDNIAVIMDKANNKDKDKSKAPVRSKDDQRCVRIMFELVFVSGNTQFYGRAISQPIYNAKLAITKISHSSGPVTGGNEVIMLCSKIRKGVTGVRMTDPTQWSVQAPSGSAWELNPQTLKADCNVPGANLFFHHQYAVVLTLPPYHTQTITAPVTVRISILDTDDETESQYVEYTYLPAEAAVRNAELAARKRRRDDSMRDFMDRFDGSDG

GST-Dm-Relish = molecular target: T5, GST-Dm-Relish (Drosophila melanogaster, UniProt Q94527 99-473)
T5 sequence: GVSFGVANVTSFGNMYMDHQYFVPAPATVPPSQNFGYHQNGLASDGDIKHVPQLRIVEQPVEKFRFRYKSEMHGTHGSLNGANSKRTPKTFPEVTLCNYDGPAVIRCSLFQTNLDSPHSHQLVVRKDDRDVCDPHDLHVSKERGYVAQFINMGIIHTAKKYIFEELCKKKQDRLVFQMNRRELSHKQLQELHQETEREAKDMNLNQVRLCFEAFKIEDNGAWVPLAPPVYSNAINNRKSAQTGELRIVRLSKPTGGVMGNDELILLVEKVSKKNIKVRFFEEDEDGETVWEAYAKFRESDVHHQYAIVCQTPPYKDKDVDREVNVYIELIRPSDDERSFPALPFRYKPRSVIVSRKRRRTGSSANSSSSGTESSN

GST-Aq-NF-kB = molecular target: T6, GST-Aq-NF-kB (Amphimedon queenslandica, UniProt A9Y5G7 2-389)
T6 sequence: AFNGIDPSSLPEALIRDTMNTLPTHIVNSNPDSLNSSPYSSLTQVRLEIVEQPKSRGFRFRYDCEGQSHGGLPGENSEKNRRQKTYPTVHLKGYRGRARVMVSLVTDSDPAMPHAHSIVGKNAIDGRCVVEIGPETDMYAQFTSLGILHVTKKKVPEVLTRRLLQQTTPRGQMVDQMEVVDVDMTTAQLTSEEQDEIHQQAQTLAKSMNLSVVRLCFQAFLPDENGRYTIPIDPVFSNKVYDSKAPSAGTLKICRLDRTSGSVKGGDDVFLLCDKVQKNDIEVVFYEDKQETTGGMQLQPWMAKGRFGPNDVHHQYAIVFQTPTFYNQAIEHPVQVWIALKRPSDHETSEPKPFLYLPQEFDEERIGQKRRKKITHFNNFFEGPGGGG

GST-Hu-p50 = GST-Hu-p50 (Homo sapiens, UniProt P19838 7-356)
GST-Hu-p50, sequence (P19838 7-356): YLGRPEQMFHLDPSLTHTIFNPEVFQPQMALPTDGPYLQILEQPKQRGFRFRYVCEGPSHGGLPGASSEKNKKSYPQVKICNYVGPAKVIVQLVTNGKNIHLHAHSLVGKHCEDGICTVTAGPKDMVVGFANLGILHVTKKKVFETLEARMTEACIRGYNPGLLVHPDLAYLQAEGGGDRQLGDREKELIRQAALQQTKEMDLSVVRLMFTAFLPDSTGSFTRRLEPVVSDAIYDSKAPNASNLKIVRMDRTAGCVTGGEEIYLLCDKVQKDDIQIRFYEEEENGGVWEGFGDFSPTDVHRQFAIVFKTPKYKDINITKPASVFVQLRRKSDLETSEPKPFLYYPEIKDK

| Sequence | binding signal (GST-Ap-NF-kB RHD) [z-score] | binding signal [1] [z-score] | binding signal [2] [z-score] | binding signal (GST-Co-NF-kB) [z-score] | binding signal (GST-Dm-Relish) [z-score] | binding signal (GST-Aq-NF-kB) [z-score] | binding signal (GST-Hu-p50) [z-score] |
| --- | --- | --- | --- | --- | --- | --- | --- |
| CCGATTAACATCAGGGATATCCCTGATGTTAATCGGGTCTTGATTCGCTTGACGCTGCTG | 6.62 | 6.52 | 4.4 | 3.18 | 7.32 | 7.89 | 3.87 |
| CCGATTAACATCAGAAACACCCCTGATGTTAATCGGGTCTTGATTCGCTTGACGCTGCTG | 3.57 | 2.68 | 2.16 | 3.34 | 3.56 | 3.93 | 3.61 |
| CCGATTAACATCACGGGGAATTATGATGTTAATCGGGTCTTGATTCGCTTGACGCTGCTG | 7.23 | 8.96 | 9.51 | 8.2 | 6.78 | 6.42 | 6.24 |
| CCGATTAACATCAGGGGAATGTATGATGTTAATCGGGTCTTGATTCGCTTGACGCTGCTG | 6.02 | 7.74 | 8.56 | 6.26 | 2.96 | 5.58 | 5.69 |
| CCGATTAACATCAAGTTTTTCCCTGATGTTAATCGGGTCTTGATTCGCTTGACGCTGCTG | 4.35 | 5.43 | 7.41 | 5.3 | 5.12 | 5.1 | 4.44 |
| CCGATTAACATCAGGGGGAAAACTGATGTTAATCGGGTCTTGATTCGCTTGACGCTGCTG | 8.4 | 8.08 | 9.8 | 11.7 | 7.59 | 7.21 | 7.47 |
| CCGATTAACATCAGGGAATGTTATGATGTTAATCGGGTCTTGATTCGCTTGACGCTGCTG | 2.55 | 4.38 | 3.78 | 2.75 | 1.85 | 5.04 | 3.32 |
| CCGATTAACATCACAAAAACCCCTGATGTTAATCGGGTCTTGATTCGCTTGACGCTGCTG | 7.23 | 7.23 | 6.81 | 2.92 | 8.1 | 6.48 | 6.99 |
| CCGATTAACATCAAAAAACTCCCTGATGTTAATCGGGTCTTGATTCGCTTGACGCTGCTG | 6.44 | 8.22 | 8.11 | 3.38 | 7.13 | 7.46 | 5.69 |
| CCGATTAACATCATTTTGGGGACTGATGTTAATCGGGTCTTGATTCGCTTGACGCTGCTG | 2.93 | 3.66 | 3.16 | 1.94 | 1.4 | 4.11 | 3.28 |
| CCGATTAACATCAGGGGGAGAAATGATGTTAATCGGGTCTTGATTCGCTTGACGCTGCTG | 7.1 | 6.13 | 7.48 | 10.7 | 3.41 | 4.8 | 6.45 |
| CCGATTAACATCAGGGAAATACCTGATGTTAATCGGGTCTTGATTCGCTTGACGCTGCTG | 6 | 8.81 | 6.78 | 3.06 | 8.42 | 9.82 | 5.57 |
| CCGATTAACATCAAAGGACCCCCTGATGTTAATCGGGTCTTGATTCGCTTGACGCTGCTG | 4.81 | 2.82 | 3.92 | 2.19 | 4.18 | 3.79 | 3.2 |
| CCGATTAACATCACGTTTTCCCCTGATGTTAATCGGGTCTTGATTCGCTTGACGCTGCTG | 7.13 | 7.87 | 10.1 | 8.47 | 4.49 | 5.5 | 5.96 |
| CCGATTAACATCAGGGGGTTCCATGATGTTAATCGGGTCTTGATTCGCTTGACGCTGCTG | 7.79 | 5.3 | 5.6 | 1.97 | 9.47 | 6.05 | 5.73 |
| CCGATTAACATCACAAATTCCCCTGATGTTAATCGGGTCTTGATTCGCTTGACGCTGCTG | 9.44 | 10.9 | 12.6 | 8.68 | 8.67 | 8.11 | 7.34 |

| Sequence | binding signal (GST-Ap-NF-kB RHD) [z-score] | binding signal [1] [z-score] | binding signal [2] [z-score] | binding signal (GST-Co-NF-kB) [z-score] | binding signal (GST-Dm-Relish) [z-score] | binding signal (GST-Aq-NF-kB) [z-score] | binding signal (GST-Hu-p50) [z-score] |
| --- | --- | --- | --- | --- | --- | --- | --- |
| CCGATTAACATCATAATTCCCCATGATGTTAATCGGGTCTTGATTCGCTTGACGCTGCTG | 6.71 | 8.63 | 8.94 | 6.68 | 4.84 | 5.33 | 6.35 |
| CCGATTAACATCAGGGGAAATACTGATGTTAATCGGGTCTTGATTCGCTTGACGCTGCTG | 7.87 | 8.59 | 11 | 8.2 | 9.53 | 7.18 | 6.88 |
| CCGATTAACATCAACAATCCCCCTGATGTTAATCGGGTCTTGATTCGCTTGACGCTGCTG | 7.89 | 7.16 | 7.92 | 5.22 | 5.46 | 5.71 | 6.6 |
| CCGATTAACATCACGAATTCCCCTGATGTTAATCGGGTCTTGATTCGCTTGACGCTGCTG | 8.93 | 10.1 | 10.9 | 7.11 | 6.96 | 6.73 | 6.95 |
| CCGATTAACATCAACATTCCCCCTGATGTTAATCGGGTCTTGATTCGCTTGACGCTGCTG | 7.55 | 8.25 | 8.8 | 9.34 | 4.3 | 6.29 | 6.48 |
| CCGATTAACATCACTAGTTTCCCTGATGTTAATCGGGTCTTGATTCGCTTGACGCTGCTG | 3.06 | 3.43 | 4.61 | 4.16 | 1.28 | 3.03 | 2.26 |
| CCGATTAACATCAAAAATTTCCCTGATGTTAATCGGGTCTTGATTCGCTTGACGCTGCTG | 5.61 | 8.92 | 8.77 | 5.47 | 6.05 | 7.58 | 5.67 |
| CCGATTAACATCAGGGGAAATGATGATGTTAATCGGGTCTTGATTCGCTTGACGCTGCTG | 5.75 | 6.87 | 9.61 | 7.35 | 2.27 | 4.43 | 5.37 |
| CCGATTAACATCACGATTTCCCCTGATGTTAATCGGGTCTTGATTCGCTTGACGCTGCTG | 7.82 | 7.92 | 10.8 | 8.64 | 5.06 | 5.72 | 6.24 |
| CCGATTAACATCACGTAATTCCCTGATGTTAATCGGGTCTTGATTCGCTTGACGCTGCTG | 3.45 | 4.96 | 5.01 | 4.02 | 6.81 | 4.89 | 3.49 |
| CCGATTAACATCAGGGGGGTGAATGATGTTAATCGGGTCTTGATTCGCTTGACGCTGCTG | 3.76 | 4.08 | 4.43 | 5.24 | 4.14 | 4.32 | 4.12 |
| CCGATTAACATCAAATGCCCCCCTGATGTTAATCGGGTCTTGATTCGCTTGACGCTGCTG | 5.13 | 4.38 | 3.91 | 5.28 | 4.71 | 5.31 | 4.49 |
| CCGATTAACATCAAAAACTTCCCTGATGTTAATCGGGTCTTGATTCGCTTGACGCTGCTG | 5.3 | 5.84 | 6.81 | 3.89 | 5.16 | 6.27 | 4.68 |
| CCGATTAACATCAACCATTCCCCTGATGTTAATCGGGTCTTGATTCGCTTGACGCTGCTG | 5.66 | 6.61 | 7.06 | 4.68 | 1.96 | 4.45 | 4.88 |
| CCGATTAACATCAAATTCCCCCATGATGTTAATCGGGTCTTGATTCGCTTGACGCTGCTG | 8.6 | 8.92 | 9.99 | 9.97 | 7.71 | 6.9 | 7.09 |
| CCGATTAACATCAATGGGATTTCTGATGTTAATCGGGTCTTGATTCGCTTGACGCTGCTG | 2.83 | 2.72 | 2.22 | 1.38 | 5.37 | 2.47 | 2.6 |
